For 33 sequences, binding signal results are on record in paper PMC12820563, “FoxP3 forms a head-to-head dimer in vivo and stabilizes its multimerization on adjacent microsatellites”.

The full ranking holds about 16,000 sequences; the median of “rpm ratio (pull-down/input)” is about 0.5, and the highest 2% start at about 5.5. Many of the other results were omitted from the sample, so the highest values are more common in it than they were.

For this assay, the target named is T1, MBP-FoxP3dN (Mus musculus, UniProt Q99JB6 188-423).
T1 sequence: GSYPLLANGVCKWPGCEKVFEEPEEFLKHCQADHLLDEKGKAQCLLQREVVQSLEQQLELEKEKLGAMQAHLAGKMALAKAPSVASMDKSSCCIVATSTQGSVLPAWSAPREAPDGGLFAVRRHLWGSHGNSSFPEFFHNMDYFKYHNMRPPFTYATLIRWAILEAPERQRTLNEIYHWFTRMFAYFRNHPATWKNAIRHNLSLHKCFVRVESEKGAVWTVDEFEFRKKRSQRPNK
Description: PD-seq (MBP pull-down with sequencing); 20 mM Tris-HCl pH 7.5, 100 mM NaCl, 1.5 mM MgCl2, 0.4 uM protein, 0.1 uM dsDNA library, 30 min, room temperature, amylose pull-down; high values mean tight binding. Particulars: protein: recombinant; tags: His6-MBP; chain copies: 2; dsDNA, one strand shown. The gist of the method: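 Mouse FoxP3 or FoxP1 fragment lacking the N-terminus, His6-MBP-tagged and expressed in E. coli, was incubated at 0.4 µM with 0.1 µM Klenow-filled degenerate double-stranded DNA library for 30 min at room temperature in Tris pH 7.5 buffer with NaCl and MgCl2. Complexes captured on amylose resin were washed three times and their DNA sequenced on Illumina. Binding is reads-per-million enrichment of pull-down over input, replicates pooled.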
In the case of “GATGATTGTTCTCCCAGCTGATGAATTTCTTAGCTCGAGTAAACAAATTTTCCTAATCTTTCTGTTCAAGCGCCATCTAC”, the binding signal was 0.342 RPM ratio (pull-down/input). Consider “GATGATTGTTCTCCCAGCTGATGAATTCGAACTTTCGAGTAAACAAATTTTCCTAATCTTTCTGTTCAAGCGCCATCTAC”, for which the binding signal was 0.271 RPM ratio (pull-down/input).

With “GATGATTGTTCTCCCAGCTGATGAATTTCCGCCGTCGAGTAAACAAATTTTCCTAATCTTTCTGTTCAAGCGCCATCTAC”, the binding signal is 0.555 RPM ratio (pull-down/input). As for “GATGATTGTTCTCCCAGCTGATGAATTATGTATCTCGAGTAAACAAATTTTCCTAATCTTTCTGTTCAAGCGCCATCTAC”, the binding signal was 5.75 RPM ratio (pull-down/input). The same measure for “GATGATTGTTCTCCCAGCTGATGAATTGGGTGTTTCGAGTAAACAAATTTTCCTAATCTTTCTGTTCAAGCGCCATCTAC”: 1.38 RPM ratio (pull-down/input). In the case of “GATGATTGTTCTCCCAGCTGATGAATTACGCAAATCGAGTAAACAAATTTTCCTAATCTTTCTGTTCAAGCGCCATCTAC”, the binding signal was 0.792 RPM ratio (pull-down/input).

With “GATGATTGTTCTCCCAGCTGATGAATTCTCTACTTCGAGTAAACAAATTTTCCTAATCTTTCTGTTCAAGCGCCATCTAC”, the binding signal was 0.233 RPM ratio (pull-down/input). As to “GATGATTGTTCTCCCAGCTGATGAATTTAGTTGTTCGAGTAAACAAATTTTCCTAATCTTTCTGTTCAAGCGCCATCTAC”, the binding signal was 5.93 RPM ratio (pull-down/input).

Take “GATGATTGTTCTCCCAGCTGATGAATTGCGTAATTCGAGTAAACAAATTTTCCTAATCTTTCTGTTCAAGCGCCATCTAC”: the binding signal was 1.58 RPM ratio (pull-down/input). The same measure for “GATGATTGTTCTCCCAGCTGATGAATTGTGCATTTCGAGTAAACAAATTTTCCTAATCTTTCTGTTCAAGCGCCATCTAC”: 7.44 RPM ratio (pull-down/input); for “GATGATTGTTCTCCCAGCTGATGAATTGATTCTCTCGAGTAAACAAATTTTCCTAATCTTTCTGTTCAAGCGCCATCTAC”: 0.395 RPM ratio (pull-down/input); for “GATGATTGTTCTCCCAGCTGATGAATTAAGCCTCTCGAGTAAACAAATTTTCCTAATCTTTCTGTTCAAGCGCCATCTAC”: 5.69 RPM ratio (pull-down/input). The same measure for “GATGATTGTTCTCCCAGCTGATGAATTGTAGTTCTCGAGTAAACAAATTTTCCTAATCTTTCTGTTCAAGCGCCATCTAC”: 1.39 RPM ratio (pull-down/input); for “GATGATTGTTCTCCCAGCTGATGAATTATTCGCATCGAGTAAACAAATTTTCCTAATCTTTCTGTTCAAGCGCCATCTAC”: 1.12 RPM ratio (pull-down/input); for “GATGATTGTTCTCCCAGCTGATGAATTTCTTATGTCGAGTAAACAAATTTTCCTAATCTTTCTGTTCAAGCGCCATCTAC”: 0.657 RPM ratio (pull-down/input). The same measure for “GATGATTGTTCTCCCAGCTGATGAATTATACACGTCGAGTAAACAAATTTTCCTAATCTTTCTGTTCAAGCGCCATCTAC”: 0.65 RPM ratio (pull-down/input); for “GATGATTGTTCTCCCAGCTGATGAATTCCAGCATTCGAGTAAACAAATTTTCCTAATCTTTCTGTTCAAGCGCCATCTAC”: 4.11 RPM ratio (pull-down/input); for “GATGATTGTTCTCCCAGCTGATGAATTGACAATGTCGAGTAAACAAATTTTCCTAATCTTTCTGTTCAAGCGCCATCTAC”: 0.506 RPM ratio (pull-down/input).

With “GATGATTGTTCTCCCAGCTGATGAATTTTTGCAATCGAGTAAACAAATTTTCCTAATCTTTCTGTTCAAGCGCCATCTAC”, the binding signal is 3.95 RPM ratio (pull-down/input). Regarding “GATGATTGTTCTCCCAGCTGATGAATTTTACGCGTCGAGTAAACAAATTTTCCTAATCTTTCTGTTCAAGCGCCATCTAC”, the binding signal is 0.624 RPM ratio (pull-down/input).

On to “GATGATTGTTCTCCCAGCTGATGAATTCTACAACTCGAGTAAACAAATTTTCCTAATCTTTCTGTTCAAGCGCCATCTAC”, for which the binding signal is 0.303 RPM ratio (pull-down/input). With “GATGATTGTTCTCCCAGCTGATGAATTGCCCTCCTCGAGTAAACAAATTTTCCTAATCTTTCTGTTCAAGCGCCATCTAC”, the binding signal was 0.471 RPM ratio (pull-down/input). The same measure for “GATGATTGTTCTCCCAGCTGATGAATTAACAATGTCGAGTAAACAAATTTTCCTAATCTTTCTGTTCAAGCGCCATCTAC”: 0.512 RPM ratio (pull-down/input); for “GATGATTGTTCTCCCAGCTGATGAATTTTGTTATTCGAGTAAACAAATTTTCCTAATCTTTCTGTTCAAGCGCCATCTAC”: 7.33 RPM ratio (pull-down/input); for “GATGATTGTTCTCCCAGCTGATGAATTCATTTGTTCGAGTAAACAAATTTTCCTAATCTTTCTGTTCAAGCGCCATCTAC”: 3.73 RPM ratio (pull-down/input).

Regarding “GATGATTGTTCTCCCAGCTGATGAATTGTTAAAATCGAGTAAACAAATTTTCCTAATCTTTCTGTTCAAGCGCCATCTAC”, the binding signal was 0.291 RPM ratio (pull-down/input).

Take “GATGATTGTTCTCCCAGCTGATGAATTAGACTTGTCGAGTAAACAAATTTTCCTAATCTTTCTGTTCAAGCGCCATCTAC”: the binding signal was 0.529 RPM ratio (pull-down/input).

In the case of “GATGATTGTTCTCCCAGCTGATGAATTCCCTGTGTCGAGTAAACAAATTTTCCTAATCTTTCTGTTCAAGCGCCATCTAC”, the binding signal is 0.347 RPM ratio (pull-down/input). Take “GATGATTGTTCTCCCAGCTGATGAATTGAGCGCATCGAGTAAACAAATTTTCCTAATCTTTCTGTTCAAGCGCCATCTAC”: the binding signal is 1.34 RPM ratio (pull-down/input). In the case of “GATGATTGTTCTCCCAGCTGATGAATTGGGCATTTCGAGTAAACAAATTTTCCTAATCTTTCTGTTCAAGCGCCATCTAC”, the binding signal is 5.5 RPM ratio (pull-down/input).

Turning to “GATGATTGTTCTCCCAGCTGATGAATTACGCATCTCGAGTAAACAAATTTTCCTAATCTTTCTGTTCAAGCGCCATCTAC”, the binding signal was 7.33 RPM ratio (pull-down/input). Turning to “GATGATTGTTCTCCCAGCTGATGAATTTTGTTACTCGAGTAAACAAATTTTCCTAATCTTTCTGTTCAAGCGCCATCTAC”, the binding signal was 3.84 RPM ratio (pull-down/input).

As to “GATGATTGTTCTCCCAGCTGATGAATTCACTAAATCGAGTAAACAAATTTTCCTAATCTTTCTGTTCAAGCGCCATCTAC”, the binding signal was 0.211 RPM ratio (pull-down/input).
